Results as given in PubChem BioAssay (NCATS).
Inconclusive results are not listed. The source holds several records for some structures; these can differ, active in one and inactive in another. Active and inactive are the calls of the source. Unless noted, the call rests on the fitted dose curve; in most records, active means well fitted curve in the direction sought with a large enough effect; inconclusive means small, poorly fitted or top-dose-only effect, or another doubt; inactive means no such curve, though single readings can be large; an effect the other way counts as inactive or inconclusive.

Columns and labels:
[1] = molecular target: Lysosomal acid glucosylceramidase (Homo sapiens) (UniProt P04062); test: Glucocerebrosidase-p2 (AID 348; in the data active means potency below about 10 µM; further: potency means the concentration at half of the fitted maximal effect); conditions: purified GBA, blue fluorogenic substrate, 40 min
Chain of Lysosomal acid glucosylceramidase (Homo sapiens) (P04062 whole entry, looked up): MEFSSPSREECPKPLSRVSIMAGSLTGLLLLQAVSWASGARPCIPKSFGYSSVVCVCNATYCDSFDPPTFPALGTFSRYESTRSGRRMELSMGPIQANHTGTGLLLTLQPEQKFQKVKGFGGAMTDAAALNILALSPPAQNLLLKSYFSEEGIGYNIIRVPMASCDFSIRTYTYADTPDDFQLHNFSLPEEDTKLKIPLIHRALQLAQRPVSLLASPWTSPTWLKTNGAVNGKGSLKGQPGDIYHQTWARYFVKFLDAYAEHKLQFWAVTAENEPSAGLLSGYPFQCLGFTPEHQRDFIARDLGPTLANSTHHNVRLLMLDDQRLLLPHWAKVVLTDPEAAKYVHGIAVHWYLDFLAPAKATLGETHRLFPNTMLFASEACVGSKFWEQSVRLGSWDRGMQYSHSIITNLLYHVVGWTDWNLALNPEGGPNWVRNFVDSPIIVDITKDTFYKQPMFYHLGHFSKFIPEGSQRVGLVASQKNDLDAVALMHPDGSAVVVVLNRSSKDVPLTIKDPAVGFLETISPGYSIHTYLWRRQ
Procedure, shortened: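 Normal human glucocerebrosidase (0.2 nM) with blue fluorogenic substrate (80 uM final) in citrate/phosphate pH 5.9 with 10mM sodium taurocholate, 0.01% tween-20; 40 min RT, NaOH/glycine stop; fluorescence Ex 365/Em 440; AC50 from a titration from 0.6 nM upwards.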

[2] = molecular target: Cytochrome P450 1A2 (Homo sapiens) (UniProt P05177); test: p450-cyp1a2 (AID 410; calls by dose curve; further: potency means the concentration at half of the fitted maximal effect); conditions: recombinant CYP1A2, luciferin-ME demethylation, luminescence; series mostly up to 57 µM
Chain of Cytochrome P450 1A2 (Homo sapiens) (P05177 whole entry, looked up): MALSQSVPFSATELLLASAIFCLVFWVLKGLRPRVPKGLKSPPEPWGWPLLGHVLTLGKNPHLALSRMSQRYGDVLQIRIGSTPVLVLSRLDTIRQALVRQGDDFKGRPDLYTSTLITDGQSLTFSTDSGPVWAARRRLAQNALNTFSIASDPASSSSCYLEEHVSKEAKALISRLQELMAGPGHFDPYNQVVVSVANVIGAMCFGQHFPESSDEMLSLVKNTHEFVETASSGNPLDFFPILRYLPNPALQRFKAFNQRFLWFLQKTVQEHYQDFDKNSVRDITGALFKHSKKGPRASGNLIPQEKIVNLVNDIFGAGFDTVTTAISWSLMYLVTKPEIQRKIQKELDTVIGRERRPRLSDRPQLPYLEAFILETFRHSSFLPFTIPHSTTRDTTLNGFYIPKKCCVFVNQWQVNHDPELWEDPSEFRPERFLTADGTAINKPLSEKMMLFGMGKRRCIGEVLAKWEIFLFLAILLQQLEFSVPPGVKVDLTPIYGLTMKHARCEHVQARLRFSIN
Procedure, shortened: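 Read-out is luminescence from luciferin produced by CYP1A2 demethylation of Luciferin-ME (100uM, at Km). Detection reagent stopped the 60 min NADPH-dependent reaction; signals were normalized to 57 uM furafylline.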

[3] = Stat Signaling Pathway (AID 446; active means well fitted curve in either direction with a large enough effect, not every such curve was filed as active;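 further: ME-180 cervical cancer cells given 40 pM IL-6 alongside compound; SIE-controlled beta-lactamase reporter measured as 460/530 nm FRET emission ratio; on the % scale 0 is the no-effect control and ±100 the full control effect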); conditions: ME-180 SIE beta-lactamase reporter, IL-6 stimulated, 5 h; at 7.69 µM (top of the series) unless noted
Procedure, shortened: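 Normalization used AC90 stimulation (300 pM IL-6) and AC90 inhibition (125 nM pan-JAK inhibitor at 40 pM IL-6). The underlying signal is SIE-driven beta-lactamase in ME-180 cells after 5 h IL-6 exposure with compound.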

[4] = molecular target: Glucocorticoid receptor (Homo sapiens) (UniProt P04150); test: GR-GFP Redistribution (AID 450;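 active means compounds whose dose series gives a full or clear partial fitted curve of increased nuclear translocation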; further: potency means the concentration at half of the fitted maximal effect); conditions: U2OS GR-GFP nuclear translocation, laser cytometry, 2 h
Chain of Glucocorticoid receptor (Homo sapiens) (P04150 whole entry, looked up, the tested form may be a part): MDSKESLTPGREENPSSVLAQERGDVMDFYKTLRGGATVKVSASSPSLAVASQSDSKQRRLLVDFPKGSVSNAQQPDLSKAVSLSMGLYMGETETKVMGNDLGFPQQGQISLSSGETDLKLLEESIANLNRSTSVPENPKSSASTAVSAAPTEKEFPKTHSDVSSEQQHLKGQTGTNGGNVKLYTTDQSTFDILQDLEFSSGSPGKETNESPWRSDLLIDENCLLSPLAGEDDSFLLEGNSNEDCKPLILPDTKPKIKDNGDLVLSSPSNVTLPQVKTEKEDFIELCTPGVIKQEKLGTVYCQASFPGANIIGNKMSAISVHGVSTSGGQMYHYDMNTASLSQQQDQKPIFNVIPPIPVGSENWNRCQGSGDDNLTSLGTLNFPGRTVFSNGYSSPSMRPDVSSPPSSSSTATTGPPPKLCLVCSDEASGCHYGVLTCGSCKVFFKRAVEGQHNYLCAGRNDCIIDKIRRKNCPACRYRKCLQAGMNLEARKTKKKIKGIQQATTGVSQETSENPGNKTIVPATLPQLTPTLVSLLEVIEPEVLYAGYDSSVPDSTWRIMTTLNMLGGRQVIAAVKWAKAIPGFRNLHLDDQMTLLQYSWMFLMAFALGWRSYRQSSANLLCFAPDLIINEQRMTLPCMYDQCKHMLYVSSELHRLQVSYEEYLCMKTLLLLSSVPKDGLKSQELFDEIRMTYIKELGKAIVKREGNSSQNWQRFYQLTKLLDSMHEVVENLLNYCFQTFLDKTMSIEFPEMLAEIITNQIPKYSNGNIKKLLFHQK

[5] = molecular target: Glucocorticoid receptor (Homo sapiens) (UniProt P04150); test: GR-EFC Redistribution (AID 451; calls by dose curve; further: potency means the concentration at half of the fitted maximal effect); conditions: CHO-K1 GR-EFC translocation, beta-gal luminescence, 2 h
Procedure, shortened: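 Translocation of GR-ED fusion to nuclear EA restores b-gal, read by luminescence after 1 h room-temperature detection. Engineered CHO-K1 biosensor cells, 1,000/well, exposed 2 h at 37 C to titrations up to 46 uM final.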

[6] = molecular target: Mitogen-activated protein kinase 10 (Mus musculus) (UniProt Q61831); test: JNK3 AlphaScreen Assay (AID 530; active means well fitted curve in either direction with a large enough effect, not every such curve was filed as active;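 further: kinase came from lysate of stimulated human HepG2 cells; signal reports phosphorylation of biotinylated GST-cJun 1-79 at Ser73 with 10 µM ATP; on the % scale 0 is the no-effect control and ±100 the full control effect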); conditions: JNK3 lysate, c-Jun phosphorylation; series mostly up to 57.1 µM
Procedure, shortened: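 Kinase buffer: 20 mM Tris-HCl pH 7.6, 10 mM MgCl2, 1 mM DTT, 0.1 mM Na3VO4, 0.01% Tween-20; ATP 10 uM. Substrate biotin-GST-cJun(1-79), enzyme from activated HepG2 lysates. Detection by Ser73 phospho-antibody AlphaScreen.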

[7] = molecular target: Cytochrome P450 3A4 (Homo sapiens) (UniProt P08684); test: qHTS Assay for Activators of Cytochrome P450 3A4 (AID 885); conditions: recombinant CYP3A4, Luciferin-PPXE luminescence, 60 min; series mostly up to 57.1 µM; further: nearly all actives have a fitted effect of over 65% in size
Chain of Cytochrome P450 3A4 (Homo sapiens) (P08684 whole entry, looked up): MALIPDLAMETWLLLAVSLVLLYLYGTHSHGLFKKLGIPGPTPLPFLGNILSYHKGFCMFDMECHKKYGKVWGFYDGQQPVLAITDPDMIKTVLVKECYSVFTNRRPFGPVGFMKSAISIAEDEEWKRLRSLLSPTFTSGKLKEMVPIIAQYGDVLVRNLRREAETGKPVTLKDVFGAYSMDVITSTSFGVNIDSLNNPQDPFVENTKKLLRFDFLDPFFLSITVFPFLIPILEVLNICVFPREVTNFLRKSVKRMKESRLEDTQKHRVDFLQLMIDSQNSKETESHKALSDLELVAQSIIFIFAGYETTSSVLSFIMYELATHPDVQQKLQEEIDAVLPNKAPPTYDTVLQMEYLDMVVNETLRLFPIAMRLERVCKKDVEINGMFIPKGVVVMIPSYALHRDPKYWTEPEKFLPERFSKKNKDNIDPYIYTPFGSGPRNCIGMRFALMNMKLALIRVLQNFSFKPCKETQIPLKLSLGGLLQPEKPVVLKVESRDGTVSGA
Procedure, shortened: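 Human CYP3A4 dealkylates Luciferin-PPXE to luciferin, which luciferase detection converts to light. Substrate was at its KM (25uM), buffer 200mM KPO4, reaction 60 min at RT.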

[8] = molecular target: Cytochrome P450 2D6 (Homo sapiens) (UniProt P10635); test: qHTS Assay for Inhibitors and Substrates of Cytochrome P450 2D6 (AID 891); conditions: recombinant CYP2D6, luciferin-ME EGE luminescence; series mostly up to 57.1 µM; further: potency means the concentration at half of the fitted maximal effect; nearly all actives have a fitted effect of over 60% in size
Chain of Cytochrome P450 2D6 (Homo sapiens) (P10635 whole entry, looked up): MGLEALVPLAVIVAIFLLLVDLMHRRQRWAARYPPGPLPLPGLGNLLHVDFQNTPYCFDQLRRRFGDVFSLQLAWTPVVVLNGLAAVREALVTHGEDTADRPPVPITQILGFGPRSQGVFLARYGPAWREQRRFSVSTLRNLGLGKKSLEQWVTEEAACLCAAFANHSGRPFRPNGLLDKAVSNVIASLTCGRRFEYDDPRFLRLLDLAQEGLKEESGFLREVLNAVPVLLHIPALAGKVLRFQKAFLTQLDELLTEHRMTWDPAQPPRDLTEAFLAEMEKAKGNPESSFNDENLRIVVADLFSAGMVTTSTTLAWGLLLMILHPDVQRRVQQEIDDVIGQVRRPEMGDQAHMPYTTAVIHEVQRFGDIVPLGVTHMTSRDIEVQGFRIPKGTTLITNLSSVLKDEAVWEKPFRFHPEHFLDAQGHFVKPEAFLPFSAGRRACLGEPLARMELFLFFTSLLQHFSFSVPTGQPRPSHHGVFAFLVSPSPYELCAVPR
Procedure, shortened: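 Luminescent read-out of luciferin formed by 5 nM human CYP2D6 demethylating 30 uM Luciferin-ME EGE (Km level) over 60 min at room temperature after NADPH regeneration addition. Data normalized to full inhibition by 1.43 uM quinidine.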

[9] = molecular target: Cytochrome P450 2C19 (Homo sapiens) (UniProt P33261); test: qHTS Assay for Inhibitors and Substrates of Cytochrome P450 2C19 (AID 899); conditions: recombinant CYP2C19, luciferin-H EGE luminescence; series mostly up to 57.1 µM; further: potency means the concentration at half of the fitted maximal effect; nearly all actives have a fitted effect of over 60% in size
Procedure, shortened: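 5nM enzyme + 10uM Luciferin-H EGE (=KM), 50mM KPO4; cpd pin-transferred, 10 min 37C; NADPH regen, 60 min 37C; stopped w/ luciferin detection reagent, 20 min; luminescence. Normalized to 57uM ketoconazole (AC100).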

[10] = Confirmation and Secondary Assay for Modulators of Hemoglobin Beta Chain Splicing at IVS2 654 locus (AID 910); conditions: HeLa EGFP-654 splicing reporter, GFP fluorescence, 48 h; series mostly up to 38.3 µM;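 further: HeLa cells stably carrying EGFP split by mutant beta-globin IVS2-654 intron; per-well total GFP intensity by laser scanning cytometry after 2-day treatment; % of control where 0% means no effect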
Procedure, shortened: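 Readout: per-well total peak green fluorescence (488 nm ex, 500–520 nm em) from objects 5–250 µm, reflecting correct splicing of an EGFP-654 reporter. Compounds were applied for 2 days at 37 °C to overnight-plated HeLa EGFP-654 cells; controls were DMSO and 500 nM IVS2-654 PNA.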

[11] = Confirmation and Secondary Assay for Modulators of Hemoglobin Beta Chain Splicing at IVS2 705 locus (AID 930); conditions: HeLa EGFP-705 splicing reporter, GFP fluorescence, 48 h; series mostly up to 38.3 µM;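 further: HeLa cells stably expressing the EGFP-705 splicing reporter; GFP fluorescence per well restored by corrected splicing of the IVS2-705 intron in EGFP; % of control where 0% means no effect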
Procedure, shortened: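 First, HeLa EGFP-705 cells are seeded at 500/well in Optimem with 2% FCS and left overnight. Next, compound or DMSO is added for 2 days. Finally wells are laser-scanned and total peak GFP intensity scored.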

[12] = qHTS Assay for Lipid Storage Modulators (AID 1519; calls by dose curve); conditions: Drosophila S3 cells, BODIPY lipid droplet/cell ratio, laser cytometry, cells loaded with oleic acid; for activity change, negative = inhibition: at 57.5 µM (top of the series)
Procedure, shortened: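 Cells seeded at 5,000 per well were treated with compounds over a concentration series and loaded with oleic acid (400 uM, as added). Lipid droplet fluorescence (488 nm excitation, 500-530 nm channel) was read by laser-scanning cytometry and normalized to 20 uM Triacsin C.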

[13] = molecular target: Rap guanine nucleotide exchange factor 3 (Homo sapiens) (UniProt O95398); test: Confirmatory qHTS for antagonist of cAMP-regulated guanine nucleotide exchange factor 3 (EPAC1) (AID 1645880); conditions: EPAC1 Rap1B-BODIPY-GDP exchange, fluorescence; series mostly up to 115 µM;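 further: plate controls were DMSO only for no effect and full effect of the ATA control for full effect; nearly all actives have a fitted effect of over 55% in size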
Chain of Rap guanine nucleotide exchange factor 3 (Homo sapiens) (O95398 whole entry, looked up): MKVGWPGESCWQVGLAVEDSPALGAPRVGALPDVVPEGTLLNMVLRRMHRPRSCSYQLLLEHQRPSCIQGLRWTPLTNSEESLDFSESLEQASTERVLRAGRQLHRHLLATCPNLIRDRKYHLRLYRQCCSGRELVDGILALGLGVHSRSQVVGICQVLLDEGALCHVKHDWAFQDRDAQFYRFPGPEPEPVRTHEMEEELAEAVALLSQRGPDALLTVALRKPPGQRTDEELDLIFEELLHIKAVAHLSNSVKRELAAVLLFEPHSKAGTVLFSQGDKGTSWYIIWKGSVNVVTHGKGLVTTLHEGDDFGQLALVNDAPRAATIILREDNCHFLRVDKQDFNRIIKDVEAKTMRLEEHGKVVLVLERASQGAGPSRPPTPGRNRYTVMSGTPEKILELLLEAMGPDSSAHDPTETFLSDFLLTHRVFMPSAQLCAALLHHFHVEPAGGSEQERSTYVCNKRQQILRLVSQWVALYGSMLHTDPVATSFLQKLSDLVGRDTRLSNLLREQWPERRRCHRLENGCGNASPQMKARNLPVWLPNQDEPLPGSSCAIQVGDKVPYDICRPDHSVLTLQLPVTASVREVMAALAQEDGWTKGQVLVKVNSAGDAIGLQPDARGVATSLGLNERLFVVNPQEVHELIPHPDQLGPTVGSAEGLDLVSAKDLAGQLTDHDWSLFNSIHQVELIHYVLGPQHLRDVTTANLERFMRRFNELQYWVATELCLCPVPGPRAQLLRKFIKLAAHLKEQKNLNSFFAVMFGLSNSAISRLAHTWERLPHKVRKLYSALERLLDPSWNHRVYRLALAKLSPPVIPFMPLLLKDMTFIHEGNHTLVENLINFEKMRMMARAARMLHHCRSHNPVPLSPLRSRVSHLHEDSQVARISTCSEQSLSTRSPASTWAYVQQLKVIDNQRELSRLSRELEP
Procedure, shortened: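 Released BODIPY-GDP fluoresces less than Rap1-bound BODIPY-GDP; the signal is followed at 480/540 nm at 5-min intervals over 30 min, after 5 min at room temperature. Reactions contain 100 nM EPAC1, 250 nM RAP1B-BODIPY-GDP and 50 uM GDP; results are normalized to ATA and DMSO.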

[14] = molecular target: Rap guanine nucleotide exchange factor 3 (Homo sapiens) (UniProt O95398); test: Confirmatory qHTS for agonist of cAMP-regulated guanine nucleotide exchange factor 3 (EPAC1) (AID 1645881); conditions: EPAC1 Rap1B BODIPY-GDP exchange fluorescence; series mostly up to 154 µM;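 further: EPAC1 catalysed release of BODIPY-GDP from Rap1B seen as fluorescence loss; 100% = effect of cAMP agonist control; nearly all actives have a fitted effect of over 75% in size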
[15] = molecular target: Rap guanine nucleotide exchange factor 4 (Homo sapiens) (UniProt Q8WZA2); test: Confirmatory qHTS for agonist of cAMP-regulated guanine nucleotide exchange factor 4 (EPAC2) (AID 1645884); conditions: EPAC2 GEF activity, Rap1B-BODIPY-GDP fluorescence; series mostly up to 154 µM;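 further: nucleotide exchange releases bodipy-GDP from Rap1 and this lowers its fluorescence; on the % scale 0 is the no-effect control and ±100 the full control effect; nearly all actives have a fitted effect of over 65% in size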
Chain of Rap guanine nucleotide exchange factor 4 (Homo sapiens) (Q8WZA2 whole entry, looked up): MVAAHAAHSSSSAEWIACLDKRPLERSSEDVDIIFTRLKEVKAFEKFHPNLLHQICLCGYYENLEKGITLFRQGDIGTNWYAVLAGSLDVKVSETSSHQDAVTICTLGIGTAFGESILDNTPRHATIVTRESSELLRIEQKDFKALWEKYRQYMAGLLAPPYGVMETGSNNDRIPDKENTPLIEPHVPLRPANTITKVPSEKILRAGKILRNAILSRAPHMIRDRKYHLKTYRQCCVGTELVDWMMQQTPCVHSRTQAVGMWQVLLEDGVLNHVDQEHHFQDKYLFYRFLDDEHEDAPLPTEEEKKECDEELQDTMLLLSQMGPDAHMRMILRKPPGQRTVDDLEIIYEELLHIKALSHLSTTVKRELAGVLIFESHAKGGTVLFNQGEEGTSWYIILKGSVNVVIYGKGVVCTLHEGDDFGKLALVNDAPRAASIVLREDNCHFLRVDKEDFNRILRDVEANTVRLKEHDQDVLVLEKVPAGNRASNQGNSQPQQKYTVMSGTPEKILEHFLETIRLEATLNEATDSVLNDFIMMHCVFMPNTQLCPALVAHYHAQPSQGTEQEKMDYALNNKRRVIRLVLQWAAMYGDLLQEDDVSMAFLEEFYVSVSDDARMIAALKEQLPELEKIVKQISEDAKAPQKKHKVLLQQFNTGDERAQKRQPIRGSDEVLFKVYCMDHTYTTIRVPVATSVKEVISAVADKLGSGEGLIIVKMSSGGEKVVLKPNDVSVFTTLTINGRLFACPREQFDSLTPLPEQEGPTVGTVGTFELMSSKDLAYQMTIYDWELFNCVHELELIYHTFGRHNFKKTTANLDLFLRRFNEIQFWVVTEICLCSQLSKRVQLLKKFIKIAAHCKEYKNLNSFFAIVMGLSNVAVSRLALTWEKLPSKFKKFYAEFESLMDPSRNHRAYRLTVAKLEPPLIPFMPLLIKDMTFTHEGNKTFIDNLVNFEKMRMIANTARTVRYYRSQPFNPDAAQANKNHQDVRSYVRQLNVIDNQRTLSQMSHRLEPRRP

[16] = molecular target: Rap guanine nucleotide exchange factor 4 (Homo sapiens) (UniProt Q8WZA2); test: Confirmatory qHTS for antagonist of cAMP-regulated guanine nucleotide exchange factor 4 (EPAC2) (AID 1645885); conditions: EPAC2 Rap1B-BODIPY-GDP exchange fluorescence, biochemical; series mostly up to 114 µM; further: nearly all actives have a fitted effect of over 25% in size; further: potency means the concentration at half of the fitted maximal effect
[17] = molecular target: Rap guanine nucleotide exchange factor 3 (Homo sapiens) (UniProt O95398); test: Counterscreen qHTS for antagonist of cAMP-regulated guanine nucleotide exchange factor 3 (EPAC1) (AID 1645888); conditions: Rap1B-BODIPY-GDP nucleotide exchange, fluorescence; series mostly up to 154 µM; further: % of control where 0% means no effect
Procedure, shortened: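 Rap1B-BODIPY-GDP 250 nM + GDP 50 uM; cpds 7-pt, final 9.74 nM–152 uM (activator mode) or from 7.32 nM upwards (inhibitor mode); RT; FI 480/540 nm at 5 and 30 min, then ± cAMP, reread.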

[18] = molecular target: Ubiquitin carboxyl-terminal hydrolase 1 (Homo sapiens) (UniProt O94782); test: Inhibitors of USP1/UAF1: Pilot qHTS (AID 504865); conditions: purified USP1/UAF1, Ub-rhodamine cleavage fluorescence; series mostly up to 54.9 µM;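 further: rhodamine fluorescence freed from ubiquitin-rhodamine substrate followed over time; top concentration of the series differs between compounds; on the % scale 0 is the no-effect control and ±100 the full control effect; nearly all actives have a fitted effect of over 35% in size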
Procedure, shortened: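 In 50mM HEPES pH 7.8 containing 0.5mM EDTA, 1mM TCEP, 0.1 mg/ml BSA and 0.01% Tween-20, 1nM USP1/UAF1 is exposed to compound for 15 min, then Ub-Rho (150nM final) is added and fluorescence is read over time.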

[19] = AP1 Signaling Pathway (AID 357; active means well fitted curve in either direction with a large enough effect, not every such curve was filed as active;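 further: ME-180 reporter cells stimulated with EGF at its EC50 level; on the % scale 0 is the no-effect control and ±100 the full control effect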); conditions: ME-180 (cervical carcinoma) AP-1-bla reporter, EGF-induced, beta-lactamase ratio, 5 h; at 7.69 µM (top of the series) unless noted
Procedure, shortened: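 First, ME-180 AP-1-bla cells were cultured overnight at 37 °C in low-serum Opti-MEM. Next, titrated compounds with EC50 EGF were incubated 5 hours. Finally, CCF4 was added for 2.5 hours and the 460/530 nm ratio recorded.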

[20] = NFAT Signaling Pathway (AID 444; active means well fitted curve in either direction with a large enough effect, not every such curve was filed as active;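 further: carbachol stimulus at about its EC50 of 1 µM final; on the % scale 0 is the no-effect control and ±100 the full control effect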); conditions: Jurkat NFAT-bla M1, carbachol, beta-lactamase ratio, 5 h; at 7.69 µM (top of the series) unless noted
Procedure, shortened: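 Read-out: CCF4 FRET ratio (460 nm/530 nm) after 1 h RT dye loading, used for %activity and AC50 from titration series. Cells: Jurkat NFAT-β-lactamase/M1 line, treated with compound plus 1 uM carbachol for 5 h, 37 °C.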

[21] = molecular target: Cytochrome P450 3A4 (Homo sapiens) (UniProt P08684); test: qHTS Assay for Inhibitors and Substrates of Cytochrome P450 3A4 (AID 884); conditions: recombinant CYP3A4, Luciferin-PPXE luminescence; series mostly up to 57.1 µM; further: potency means the concentration at half of the fitted maximal effect; nearly all actives have a fitted effect of over 50% in size
Procedure, shortened: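 Luminescent readout of luciferin produced by CYP3A4 (20 nM) dealkylation of Luciferin-PPXE, 25 uM (its KM). NADPH-driven reaction ran 60 min at RT after 10 min compound preincubation; data scaled to 57 uM ketoconazole as 100% inhibition.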

[22] = measured here: cell count channel max response
[23] = measured here: lipid channel max response

CN(Cc1ccco1)c1ncnc2ccc(-c3ccc4c(c3)OCO4)cc12
-5.56%: max response [12, 23]
-9.61%: max response [12, 22]
active: Potency [2] 0.501 µM | Potency [8] 1.58 µM | Potency [9] 0.631 µM
13.9 µM (active) and inactive: Potency [16]
inactive: Potency [1] > 11.4 µM | activity, negative = inhibition [3] -7.17% | Potency [4] > 46 µM | Potency [5] > 46 µM | Potency [6] | Potency [7] | Potency [10] | outcome [11] | activity change, negative = inhibition [12] 2.26% | Potency [13] | Potency [14] | Potency [15] | outcome [17]

NCC1OC(n2cnc3c(=O)[nH]c(N)nc32)C(O)C1O (centres undefined)
-2.83%: max response [12, 23]
inactive: Potency [10] | outcome [11] | activity change, negative = inhibition [12] 2.55% | Potency [18] | Potency [13] | Potency [14] | Potency [15] | Potency [16]
-3.82%: max response [12, 22]

CC(=O)OC1CCC23CC1(C)CCC2C(C)(C)CC3OC(C)=O (centres undefined)
inactive: Potency [7] | Potency [10] | outcome [11] | activity change, negative = inhibition [12] 2.71% | Potency [14] | Potency [15]
3.38%: max response [12, 22]
active: Potency [16] 39.3 µM
6.37%: max response [12, 23]

CN(Cc1ccco1)c1nc(-c2ccccc2Cl)nc2ccccc12
24.3%: max response [12, 23]
inactive: activity change, negative = inhibition [19] 16.9% | activity change, negative = inhibition [20] -23.4% | activity, negative = inhibition [3] 21.7% | Potency [4] > 46 µM | Potency [5] > 46 µM | Potency [6] | Potency [10] | outcome [11] | activity change, negative = inhibition [12] 11.9% | Potency [13] | Potency [14] | Potency [15]
14.1%: max response [12, 22]

CC1(C)C(O)CC[C@]2(C)C1CC[C@@]1(C)C2C(=O)C=C2[C@@H]3C[C@@](C)(C(=O)O)CC[C@@]3(C)CCC21C (some centres undefined)
28.1%: max response [12, 23]
active: Potency [16] 4.94 µM
inactive: Potency [7] | Potency [10] | outcome [11] | activity change, negative = inhibition [12] 9.4% | Potency [14] | Potency [15]
16.2%: max response [12, 22]

COc1ccccc1CNc1ncnc2ccc(-c3cccnc3)cc12
-6.23%: max response [12, 23]
active: Potency [2] 0.316 µM | Potency [21] 2 µM | Potency [8] 5.01 µM
inactive: Potency [1] > 11.4 µM | activity change, negative = inhibition [20] 12.3% | activity, negative = inhibition [3] -17.2% | Potency [4] > 46 µM | Potency [5] > 46 µM | Potency [6] | Potency [7] | Potency [10] | outcome [11] | activity change, negative = inhibition [12] 3.28% | Potency [13] | Potency [14] | Potency [15]
-9.63%: max response [12, 22]
